The supplement of paper PMC13380429

Test system: Vero E6 infected with SARS-CoV-2
Experiment: inhibition of SARS-CoV-2 cytopathic effect; higher = more antiviral protection, active = above 15
Conditions: 48 h

Measured: inhibition of SARS-CoV-2 cytopathic effect

COc1ccc(-n2[nH]c3c4c(ncc3c2=O)CCCCC4)cc1
inactive: 1 nM 0.69% | 8.33 nM 0.11% | 100 nM -0.83% | 833.33 nM 1.15% | 10000 nM -1.86%

O=c1c(-c2ccc(O)cc2)coc2c([C@@H]3O[C@H](CO)[C@@H](O)[C@H](O)[C@H]3O)c(O)ccc12 [puerarin]
inactive: 1 nM -2.73% | 8.33 nM -3.08% | 100 nM -2.16% | 833.33 nM 2.34% | 10000 nM -0.84%

O=[N+]([O-])c1ccc2c(c1)S(=O)(=O)C=C2 [stattic]
inactive: 1 nM -2.62% | 8.33 nM -2.1% | 100 nM -5.02% | 833.33 nM 5.41% | 10000 nM -2.07%

Cc1ccccc1C(=O)Nc1ccc(C(=O)N2CCCC(N(C)C)c3ccccc32)cc1 (stereo not given) [mozavaptan]
inactive: 1 nM 0.68% | 8.33 nM 1.45% | 100 nM 3.31% | 833.33 nM -0.56% | 10000 nM -5.53%

Cc1onc(-c2ccccc2)c1C(=O)N[C@@H]1C(=O)N2[C@@H]1SC(C)(C)[C@@H]2C(=O)O [oxacillin]
inactive: 1 nM 0.69% | 8.33 nM 1.54% | 100 nM 2.17% | 833.33 nM 3.32% | 10000 nM 1.32%

CCC(=O)O[C@H](CC(=O)O)C[N+](C)(C)C [levocarnitine-propionate]
inactive: 1 nM -0.81% | 8.33 nM 4.36% | 100 nM 0.32% | 833.33 nM 3.36% | 10000 nM 0.31%

COc1ncc2cc(C(=O)Nc3cc(C(=O)NCc4cccc(Cl)c4)ccc3Cl)c(=O)[nH]c2n1
inactive: 1 nM -2.51% | 8.33 nM 1.46% | 100 nM 0.99% | 833.33 nM 0.54% | 10000 nM 2.62%

O=C(CCc1ccc(O)cc1)c1c(O)cc(O)cc1O[C@@H]1O[C@H](CO)[C@@H](O)[C@H](O)[C@H]1O [phlorizin]
inactive: 1 nM -2.08% | 8.33 nM 0% | 100 nM -10.3% | 833.33 nM 0.18% | 10000 nM 1.43%

O=C1CN(/N=C/c2ccc(-c3ccc([N+](=O)[O-])cc3)o2)C(=O)N1 [dantrolene]
inactive: 1 nM -2.23% | 8.33 nM 0.6% | 100 nM -1.1% | 833.33 nM -0.88% | 10000 nM 1.97%

O=c1c(-c2ccc(O)cc2)coc2cc(O)cc(O)c12 [genistein]
inactive: 1 nM -1.79% | 8.33 nM 1.66% | 100 nM 2.02% | 833.33 nM 3.3% | 10000 nM -1.82%

CCN(CC)C(=O)[C@@]1(c2ccccc2)C[C@H]1CN [milnacipran]
inactive: 1 nM -4.3% | 8.33 nM -3.38% | 100 nM -4.94% | 833.33 nM -0.26% | 10000 nM 1.05%

CN1C(C(=O)Nc2ccccn2)=C(O)c2sccc2S1(=O)=O [tenoxicam]
inactive: 1 nM -1.61% | 8.33 nM -5.04% | 100 nM -1.6% | 833.33 nM 0.7% | 10000 nM -2.71%

CC(=O)Nc1ccc(O)cc1 [paracetamol]
inactive: 1 nM -0.44% | 8.33 nM 1.77% | 100 nM -0.22% | 833.33 nM 0.33% | 10000 nM -2.2%

Brc1c(Br)c(Br)c2[nH]nnc2c1Br [4,5,6,7-tetrabromobenzotriazole]
inactive: 1 nM 1.42% | 8.33 nM 3.75% | 100 nM -0.07% | 833.33 nM 1.63% | 10000 nM 3.61%

OCC(O)CN1CCN(c2ccccc2)CC1 (stereo not given) [dropropizine]
inactive: 1 nM -2.5% | 8.33 nM -2.56% | 100 nM -2.71% | 833.33 nM -2.45% | 10000 nM -3%

CN1CCN(c2c(F)cc3c(=O)c(C(=O)O)cn4c3c2SCC4)CC1 [rufloxacin]
inactive: 1 nM 0.11% | 8.33 nM -1.78% | 100 nM 0.94% | 833.33 nM 1.64% | 10000 nM -3.47%

Cc1ccc2c(Cl)cc(Cl)c(O)c2n1 [chlorquinaldol]
inactive: 1 nM -1.39% | 8.33 nM -0.32% | 100 nM -1.09% | 833.33 nM -1.86% | 10000 nM 0.43%

CC(C)(C)c1[nH]cnc1/C=c1\[nH]c(=O)/c(=C/c2ccccc2)[nH]c1=O [plinabulin]
inactive: 1 nM 0.88% | 8.33 nM 3.39% | 100 nM -1.75% | 833.33 nM 0.24% | 10000 nM 2.48%

Cc1cc(C)nc(SCC(=O)Nc2ncc(Cc3cccc4ccccc34)s2)n1
inactive: 1 nM 0.9% | 8.33 nM -1.68% | 100 nM 1.78% | 833.33 nM 0.63% | 10000 nM 2.48%

COc1ccc2cc(OCC3(C(=O)O)CN(C(=O)c4ccc(F)cc4)C3)ccc2c1
inactive: 1 nM 2.48% | 8.33 nM 0% | 100 nM 1.35% | 833.33 nM 2.44% | 10000 nM 1.77%
